Each compound was assayed against Solute carrier family 2, facilitated glucose transporter member 1 (Homo sapiens) (UniProt P11166) (assay: ST_JUDE_LEISH: Cytotoxicity at 2uM final concentration against transgenic Leishmania Mexicana promastigotes LmGLUT1 that are glucose transport deficient and complemented with the human glucose transporter GLUT1. Activity is measured by DNA content using SYBR green in vitro).
Format: functional

Chain of Solute carrier family 2, facilitated glucose transporter member 1 (Homo sapiens) (P11166 whole entry): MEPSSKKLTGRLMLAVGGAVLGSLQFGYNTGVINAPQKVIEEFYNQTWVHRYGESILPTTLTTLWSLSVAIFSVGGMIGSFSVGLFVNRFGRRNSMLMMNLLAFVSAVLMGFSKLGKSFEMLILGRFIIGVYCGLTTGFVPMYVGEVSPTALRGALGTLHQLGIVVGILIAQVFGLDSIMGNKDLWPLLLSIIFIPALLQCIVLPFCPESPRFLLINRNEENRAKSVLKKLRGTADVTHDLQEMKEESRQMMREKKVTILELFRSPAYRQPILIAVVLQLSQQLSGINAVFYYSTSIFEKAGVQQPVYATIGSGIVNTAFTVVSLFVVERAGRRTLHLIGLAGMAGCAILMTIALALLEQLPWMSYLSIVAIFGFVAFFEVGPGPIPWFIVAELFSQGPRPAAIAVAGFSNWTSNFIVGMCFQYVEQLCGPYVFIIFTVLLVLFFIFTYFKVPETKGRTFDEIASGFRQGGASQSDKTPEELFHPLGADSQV

Row | Structure (SMILES) | inhibition [%]
1 | CCCc1cc(Cc2cnc(N)nc2N)cc(CCC)c1OCCCCC(=O)OCC | 6.48
2 | CC(C)C[C@@H](/C=N/N1CCOC1=O)NC(=O)[C@H](CC(C)C)NC(=O)c1ccc(F)cc1 | 7.39
3 | CCc1c[nH]c2c(N3CCCCS3(=O)=O)cc(C(=O)N[C@@H](Cc3ccccc3)[C@H](O)CNCc3cccc(OC)c3)cc12 | 0.82
4 | COc1ccc(NC(=O)/C=C/c2ccccc2Cl)cc1OCCN1CCC(N(C)C)CC1 | 2.23
5 | O=C(Nc1cccc(CN2CCN(Cc3ccc(O)cc3)CC2)c1)c1cc2ccccc2s1 | 8.18
6 | CCN(CC)CCN(Cc1ccc(-c2ccc(C(F)(F)F)cc2)cc1)C(=O)Cn1c(CCc2cc(F)ccc2F)nc(=O)c2ccccc21 | 1.25
7 | N=C(N)Nc1nc(-c2cccc(NC(=O)NCc3ccc(OC(F)(F)F)cc3)c2)cs1 | 1.51
8 | Cc1cccc2nc(-c3cccc(-c4ccc(NC(=O)C(C)C(=O)NC(C)C)cc4)c3)[nH]c12 (stereo not given) | 0.75
9 | CC(CN1CCN(C)CC1)C(=O)Nc1cccc(-c2ccc(-c3nc4cc(F)ccc4[nH]3)cc2)c1 (stereo not given) | 4.67
10 | O=C(NC1CCCCN(Cc2ccccc2O)C1)c1cc(F)cc(F)c1 (stereo not given) | 4.28
11 | COc1ccc(CN2CCC2=O)c(OC)c1 | 4.12
12 | O=c1[nH]ccc2nc(N[C@@H]3CCNC3)nc(Nc3cccc(S(=O)(=O)N4CCOCC4)c3)c12 | 2.94
13 | COc1ccc(NC(=O)/C=C/c2ccccc2Cl)cc1OCCN1CCC(N2CCCCC2)CC1 | 7.74
14 | Cc1ccc(Oc2ccc(CNc3nc(Nc4cccc(F)c4)nc(Nc4cccc(F)c4)n3)cc2)cc1 | 8.54
15 | O=C1Nc2cccc3c2C1(CCCCN1CCC(c2c(-c4ccc(F)cc4)[nH]c4ccccc24)CC1)CCC3 (stereo not given) | 5.51
16 | CCN(CC1CCN(CC2(O)CCOCC2)CC1)c1cc(C)nc(Nc2ccc(Cl)cc2)n1 | -1.01
17 | COc1cc(Nc2nccc(N3CCC(NC(=O)C(C)c4ccc(Cl)cc4)C3)n2)cc(OC)c1OC (stereo not given) | 0.95
18 | Cc1ccc(C(=O)NCC2CCN(c3ccc(C(F)(F)F)cc3NC(=O)c3ccco3)CC2)cn1 | 2.76
19 | O=c1cc(NC[C@H]2CCC[C@@H]2NC2CCCc3c2[nH]c2ccccc32)[nH]c2ccccc12 (stereo not given in full) | 0.74
20 | CC(C)(C)C(=O)Oc1ccc(CC2NCCc3cc(OC(=O)C(C)(C)C)c(OC(=O)C(C)(C)C)cc32)cc1OC(=O)C(C)(C)C (stereo not given) | 8.66

Row | Structure (SMILES) | inhibition [%]
21 | O=C(Nc1cc(C(F)(F)F)ccc1-n1cncn1)C1(c2ccccc2)CC1 | -1.28
22 | Clc1ccc(CNCCCCCCCNCc2ccc(Cl)c(Cl)c2)cc1Cl | -1.86
23 | CCOC(=O)c1ccc2[nH]c(-c3ccc(C(=O)NCc4ccc(C(C)(C)C)cc4)cc3)nc2c1 | 4.63
24 | C[C@@H](Oc1cc(-n2cnc3ccc(OCC4CCN(S(C)(=O)=O)CC4)cc32)sc1C(N)=O)c1ccccc1C(F)(F)F | 11.6
25 | CN(C)CCOc1ccc(-c2cc(-c3ccncc3)c(-c3ccc(Cl)c(O)c3)o2)cc1 | 1.31
26 | O=C(NCCCCCN1CCC(c2c[nH]c3ccccc23)CC1)Nc1cccc(I)c1 | 14.6
27 | CCc1cc2c(=O)c(-c3nc(C)cs3)c([C@H](N)Cc3ccc(O)cc3)oc2cc1O | 2.9
28 | O=C(NC1CCN(c2ccnc3cc(Cl)ccc23)C1)c1ccc(F)cc1 (stereo not given) | 2.4
29 | Cc1ccc(O)cc1Nc1ccnc2cc(-c3csc(CNCCN4CCOCC4)n3)ccc12 | 1.41
30 | COc1ccc([N+](=O)[O-])cc1N(Cc1ccccc1-c1ccccc1)S(=O)(=O)c1ccc(C(F)(F)F)cc1 | 3.87
31 | COc1cccc(-c2cnc(-c3ccncc3)nc2C2CCN(Cc3ccc(NC(C)=O)cc3)CC2)c1 | 3.49
32 | COc1ccc(-c2ccc(CN(C)C3CCC(NC(=O)c4cc5ccccc5[nH]4)CC3)cc2)cn1 (stereo not given) | -1.44
33 | Cc1cc(N[C@@H](Cc2ccccc2)C(=O)NCc2cccc(F)c2)nc(Nc2ccccc2)n1 | 6.85
34 | Cc1cc(OCC2CCN(c3ncc(C(=O)Nc4ccccc4)cc3Cl)CC2)ccc1F | 1.05
35 | Cc1nc2ccc(NC(=O)Nc3ccnc4ccc(C(F)(F)F)cc34)cc2o1 | 5.89
36 | CCCCCCNC(=O)C1Cc2c([nH]c3ccccc23)C2(CCN(CCc3ccccc3)CC2)N1 (stereo not given) | 2.97
37 | Cc1ccc(O)cc1Nc1ccnc2cc(-c3csc(CN4CCN(C)CC4)n3)ccc12 | 8.26
38 | COC(=O)c1cccc(CNCc2cccc(-c3ccc(-c4nc5cccc(C)c5[nH]4)cc3)c2)c1 | 11.9
39 | Cc1noc(C)c1C(=O)N1CCCC(c2[nH]c3c(C)cccc3c2-c2ccncc2)C1 (stereo not given) | 2.42
40 | COc1ccc2ncc(F)c([C@H](O)CN3CCC(NCc4cc5c(cn4)OCCO5)CC3)c2c1 | 6.21

These compounds were tested against Hexose transporter 1 (Plasmodium falciparum) (UniProt O97467) (assay: ST_JUDE_LEISH: Cytotoxicity at 2uM final concentration against transgenic Leishmania Mexicana promastigotes LmPfHT that are glucose transport deficient and complemented with the Plasmodium falciparum hexose transporter. Activity is measured by DNA content using SYBR green in vitro).
Format: functional

Row | Structure (SMILES) | inhibition [%]
41 | CCCc1cc(Cc2cnc(N)nc2N)cc(CCC)c1OCCCCC(=O)OCC | 2.3
42 | CC(C)C[C@@H](/C=N/N1CCOC1=O)NC(=O)[C@H](CC(C)C)NC(=O)c1ccc(F)cc1 | 11.5
43 | CCc1c[nH]c2c(N3CCCCS3(=O)=O)cc(C(=O)N[C@@H](Cc3ccccc3)[C@H](O)CNCc3cccc(OC)c3)cc12 | -0.07
44 | COc1ccc(NC(=O)/C=C/c2ccccc2Cl)cc1OCCN1CCC(N(C)C)CC1 | 1.6
45 | O=C(Nc1cccc(CN2CCN(Cc3ccc(O)cc3)CC2)c1)c1cc2ccccc2s1 | 7.34
46 | CCN(CC)CCN(Cc1ccc(-c2ccc(C(F)(F)F)cc2)cc1)C(=O)Cn1c(CCc2cc(F)ccc2F)nc(=O)c2ccccc21 | -1.65
47 | N=C(N)Nc1nc(-c2cccc(NC(=O)NCc3ccc(OC(F)(F)F)cc3)c2)cs1 | 0.95
48 | Cc1cccc2nc(-c3cccc(-c4ccc(NC(=O)C(C)C(=O)NC(C)C)cc4)c3)[nH]c12 (stereo not given) | 2.05
49 | CC(CN1CCN(C)CC1)C(=O)Nc1cccc(-c2ccc(-c3nc4cc(F)ccc4[nH]3)cc2)c1 (stereo not given) | 3.13
50 | O=C(NC1CCCCN(Cc2ccccc2O)C1)c1cc(F)cc(F)c1 (stereo not given) | 5.08
51 | COc1ccc(CN2CCC2=O)c(OC)c1 | 3.17
52 | O=c1[nH]ccc2nc(N[C@@H]3CCNC3)nc(Nc3cccc(S(=O)(=O)N4CCOCC4)c3)c12 | 3.93
53 | COc1ccc(NC(=O)/C=C/c2ccccc2Cl)cc1OCCN1CCC(N2CCCCC2)CC1 | 7.17
54 | Cc1ccc(Oc2ccc(CNc3nc(Nc4cccc(F)c4)nc(Nc4cccc(F)c4)n3)cc2)cc1 | 8.04
55 | O=C1Nc2cccc3c2C1(CCCCN1CCC(c2c(-c4ccc(F)cc4)[nH]c4ccccc24)CC1)CCC3 (stereo not given) | 5.23
56 | CCN(CC1CCN(CC2(O)CCOCC2)CC1)c1cc(C)nc(Nc2ccc(Cl)cc2)n1 | 0.27
57 | COc1cc(Nc2nccc(N3CCC(NC(=O)C(C)c4ccc(Cl)cc4)C3)n2)cc(OC)c1OC (stereo not given) | -0.55
58 | Cc1ccc(C(=O)NCC2CCN(c3ccc(C(F)(F)F)cc3NC(=O)c3ccco3)CC2)cn1 | -2.99
59 | O=c1cc(NC[C@H]2CCC[C@@H]2NC2CCCc3c2[nH]c2ccccc32)[nH]c2ccccc12 (stereo not given in full) | -1.31
60 | CC(C)(C)C(=O)Oc1ccc(CC2NCCc3cc(OC(=O)C(C)(C)C)c(OC(=O)C(C)(C)C)cc32)cc1OC(=O)C(C)(C)C (stereo not given) | 9.32

Row | Structure (SMILES) | inhibition [%]
61 | O=C(Nc1cc(C(F)(F)F)ccc1-n1cncn1)C1(c2ccccc2)CC1 | -1.95
62 | Clc1ccc(CNCCCCCCCNCc2ccc(Cl)c(Cl)c2)cc1Cl | -1.24
63 | CCOC(=O)c1ccc2[nH]c(-c3ccc(C(=O)NCc4ccc(C(C)(C)C)cc4)cc3)nc2c1 | 2.27
64 | C[C@@H](Oc1cc(-n2cnc3ccc(OCC4CCN(S(C)(=O)=O)CC4)cc32)sc1C(N)=O)c1ccccc1C(F)(F)F | 9.1
65 | CN(C)CCOc1ccc(-c2cc(-c3ccncc3)c(-c3ccc(Cl)c(O)c3)o2)cc1 | 1.64
66 | O=C(NCCCCCN1CCC(c2c[nH]c3ccccc23)CC1)Nc1cccc(I)c1 | 12.6
67 | CCc1cc2c(=O)c(-c3nc(C)cs3)c([C@H](N)Cc3ccc(O)cc3)oc2cc1O | 2.34
68 | O=C(NC1CCN(c2ccnc3cc(Cl)ccc23)C1)c1ccc(F)cc1 (stereo not given) | 2.61
69 | Cc1ccc(O)cc1Nc1ccnc2cc(-c3csc(CNCCN4CCOCC4)n3)ccc12 | 0.86
70 | COc1ccc([N+](=O)[O-])cc1N(Cc1ccccc1-c1ccccc1)S(=O)(=O)c1ccc(C(F)(F)F)cc1 | 5.68
71 | COc1cccc(-c2cnc(-c3ccncc3)nc2C2CCN(Cc3ccc(NC(C)=O)cc3)CC2)c1 | 4.22
72 | COc1ccc(-c2ccc(CN(C)C3CCC(NC(=O)c4cc5ccccc5[nH]4)CC3)cc2)cn1 (stereo not given) | -1.14
73 | Cc1cc(N[C@@H](Cc2ccccc2)C(=O)NCc2cccc(F)c2)nc(Nc2ccccc2)n1 | 7.5
74 | Cc1cc(OCC2CCN(c3ncc(C(=O)Nc4ccccc4)cc3Cl)CC2)ccc1F | -2.28
75 | Cc1nc2ccc(NC(=O)Nc3ccnc4ccc(C(F)(F)F)cc34)cc2o1 | 10.7
76 | CCCCCCNC(=O)C1Cc2c([nH]c3ccccc23)C2(CCN(CCc3ccccc3)CC2)N1 (stereo not given) | 0.47
77 | Cc1ccc(O)cc1Nc1ccnc2cc(-c3csc(CN4CCN(C)CC4)n3)ccc12 | 5.93
78 | COC(=O)c1cccc(CNCc2cccc(-c3ccc(-c4nc5cccc(C)c5[nH]4)cc3)c2)c1 | 7.9
79 | Cc1noc(C)c1C(=O)N1CCCC(c2[nH]c3c(C)cccc3c2-c2ccncc2)C1 (stereo not given) | 3
80 | COc1ccc2ncc(F)c([C@H](O)CN3CCC(NCc4cc5c(cn4)OCCO5)CC3)c2c1 | 6.52

Reference: ChEMBL document CHEMBL3433997, “St. Jude Leishmania screening dataset” (2016)
